Assay results taken from PubChem BioAssay AID1159580 (chemical genetic matrix, 2015).
The campaign covered roughly 5,500 compounds. About 2,000 (36%) were called active. Not shown: some 18% with an inconclusive outcome. No stated cut-off is given here; in the data, active means normalized growth mostly below about 0.91 (no sharp cut-off); inconclusive means no clear call, values can overlap the other calls; inactive means mostly above about 0.92. Some of the results follow.

Experiment: chemical genetic growth profiling, strain panel (AID 1159580);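 further: tested at 20 µM; growth read once vehicle control cultures reached saturation at 30 °C; 1 = growth at the plate median or of vehicle wells; lower values mean less growth of the strain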
Conditions: growth OD

Measured: normalized growth

CCC1(c2ccccc2)C(=O)NCNC1=O
inactive: S. cerevisiae deletion strains, locus YJR075W, strain HOC1, active compounds read low 1.01 | S. cerevisiae deletion strains, locus YKL009W, strain mrt4, active compounds read low 0.998 | S. cerevisiae deletion strains, locus YKL068W, active compounds read low 0.997 | S. cerevisiae deletion strains, locus YKL085W, strain MDH1 (second series), active compounds read low 0.996 | S. cerevisiae deletion strains, locus YKL085W, strain MDH1, active compounds read low 0.996 | S. cerevisiae deletion strains, locus YKL160W, strain elf1, active compounds read low 1.02 | S. cerevisiae deletion strains, locus YKL190W, strain CNB1, active compounds read low 1.01 | S. cerevisiae deletion strains, locus YKR001C, strain vps1, active compounds read low 0.995 | S. cerevisiae deletion strains, locus YKR026C, strain gcn3, active compounds read low 0.978 | S. cerevisiae deletion strains, locus YKR091W, strain srl3, active compounds read low 0.999 | S. cerevisiae deletion strains, locus YLL001W, strain dnm1, active compounds read low 1.02 | S. cerevisiae deletion strains, locus YLL026W, active compounds read low 1 | S. cerevisiae deletion strains, locus YLL041C, strain sdh2, active compounds read low 1.01 | S. cerevisiae deletion strains, locus YLR027C, strain aat2, active compounds read low 1.01 | S. cerevisiae deletion strains, locus YLR039C, strain RIC1, active compounds read low 0.971 | S. cerevisiae deletion strains, locus YLR058C, strain SHM2, active compounds read low 1.01 | S. cerevisiae deletion strains, locus YLR102C, strain apc9, active compounds read low 0.996 | S. cerevisiae deletion strains, locus YLR113W, strain HOG1, active compounds read low 0.993 | S. cerevisiae deletion strains, locus YLR221C, strain rsa3, active compounds read low 1.01 | S. cerevisiae deletion strains, locus YLR258W, strain gsy2, active compounds read low 1.01 | S. cerevisiae deletion strains, locus YLR262C, strain YPT6 (second series), active compounds read low 1.03 | S. cerevisiae deletion strains, locus YLR262C, strain YPT6, active compounds read low 0.995 | S. cerevisiae deletion strains, locus YLR268W, strain sec22, active compounds read low 0.981 | S. cerevisiae deletion strains, locus YLR320W, strain mms22, active compounds read low 1.02 | S. cerevisiae deletion strains, locus YLR330W, strain CHS5, active compounds read low 1.01 | S. cerevisiae deletion strains, locus YLR342W, strain FKS1 (second series), active compounds read low 1.01 | S. cerevisiae deletion strains, locus YLR342W, strain FKS1, active compounds read low 1.03 | S. cerevisiae deletion strains, locus YLR357W, strain rsc2, active compounds read low 1.02 | S. cerevisiae deletion strains, locus YLR370C, strain arc18, active compounds read low 1.01 | S. cerevisiae deletion strains, locus YLR371W, strain rom2, active compounds read low 1 | S. cerevisiae deletion strains, locus YLR384C, strain iki3, active compounds read low 1.01 | S. cerevisiae deletion strains, locus YLR418C, strain cdc73, active compounds read low 0.992 | S. cerevisiae deletion strains, locus YML016C, strain PPZ1, active compounds read low 1 | S. cerevisiae deletion strains, locus YML032C, strain rad52, active compounds read low 0.992 | S. cerevisiae deletion strains, locus YML120C, strain ndi1, active compounds read low 1.01 | S. cerevisiae deletion strains, locus YML124C, strain tub3, active compounds read low 0.995 | S. cerevisiae deletion strains, locus YMR058W, strain fet3, active compounds read low 0.995 | S. cerevisiae deletion strains, locus YMR078C, strain ctf18, active compounds read low 1 | S. cerevisiae deletion strains, locus YMR125W, strain sto1, active compounds read low 0.979 | S. cerevisiae deletion strains, locus YMR129W, active compounds read low 0.99 | S. cerevisiae deletion strains, locus YMR205C, strain PFK2, active compounds read low 1.02 | S. cerevisiae deletion strains, locus YMR223W, strain ubp8, active compounds read low 0.995 | S. cerevisiae deletion strains, locus YMR231W, strain pep5, active compounds read low 1.01 | S. cerevisiae deletion strains, locus YMR263W, strain SAP30, active compounds read low 0.982 | S. cerevisiae deletion strains, locus YMR307W, strain GAS1, active compounds read low 0.998 | S. cerevisiae deletion strains, locus YNL067W, strain RPL9B, active compounds read low 1.01 | S. cerevisiae deletion strains, locus YNL071W, strain lat1, active compounds read low 1 | S. cerevisiae deletion strains, locus YNL128W, strain TEP1, active compounds read low 1.02 | S. cerevisiae deletion strains, locus YNL153C, strain GIM3, active compounds read low 1.13 | S. cerevisiae deletion strains, locus YNL175C, strain NOP13, active compounds read low 0.997 | S. cerevisiae deletion strains, locus YNL183C, strain NPR1, active compounds read low 0.975 | S. cerevisiae deletion strains, locus YNL197C, strain WHI3, active compounds read low 0.976 | S. cerevisiae deletion strains, locus YNL209W, strain ssb2, active compounds read low 1.01 | S. cerevisiae deletion strains, locus YNL224C, strain SQS1, active compounds read low 1 | S. cerevisiae deletion strains, locus YNL233W, strain BNI4, active compounds read low 1 | S. cerevisiae deletion strains, locus YNL248C, strain rpa49, active compounds read low 1.01 | S. cerevisiae deletion strains, locus YNL250W, strain rad50, active compounds read low 0.998 | S. cerevisiae deletion strains, locus YNL271C, strain bni1, active compounds read low 0.993 | S. cerevisiae deletion strains, locus YNL298W, strain CLA4, active compounds read low 1.01 | S. cerevisiae deletion strains, locus YNL307C, strain MCK1, active compounds read low 0.995 | S. cerevisiae deletion strains, locus YNL322C, strain KRE1 (second series), active compounds read low 1.01 | S. cerevisiae deletion strains, locus YNL322C, strain KRE1, active compounds read low 1 | S. cerevisiae deletion strains, locus YNR049C, strain mso1, active compounds read low 1 | S. cerevisiae deletion strains, locus YNR052C, strain pop2, active compounds read low 0.998 | S. cerevisiae deletion strains, locus YOL006C, strain TOP1, active compounds read low 0.989 | S. cerevisiae deletion strains, locus YOL012C, strain htz1 0.947 | S. cerevisiae deletion strains, locus YOL147C, strain pex11, active compounds read low 0.988 | S. cerevisiae deletion strains, locus YOR001W, strain rrp6, active compounds read low 0.981 | S. cerevisiae deletion strains, locus YOR061W, strain CKA2, active compounds read low 1 | S. cerevisiae deletion strains, locus YOR069W, strain VPS5, active compounds read low 1.01 | S. cerevisiae deletion strains, locus YOR070C, strain gyp1, active compounds read low 1.01 | S. cerevisiae deletion strains, locus YOR080W, strain dia2, active compounds read low 1.01 | S. cerevisiae deletion strains, locus YOR083W, strain WHI5 (second series), active compounds read low 1 | S. cerevisiae deletion strains, locus YOR083W, strain WHI5, active compounds read low 1.02 | S. cerevisiae deletion strains, locus YOR106W, strain vam3, active compounds read low 1.01 | S. cerevisiae deletion strains, locus YOR136W, strain idh2, active compounds read low 1 | S. cerevisiae deletion strains, locus YOR144C, strain elg1, active compounds read low 0.992 | S. cerevisiae deletion strains, locus YOR184W, strain ser1, active compounds read low 1.01 | S. cerevisiae deletion strains, locus YOR231W, strain MKK1, active compounds read low 1 | S. cerevisiae deletion strains, locus YOR265W, strain rbl2, active compounds read low 1 | S. cerevisiae deletion strains, locus YOR270C, strain vph1, active compounds read low 1.02 | S. cerevisiae deletion strains, locus YOR290C, strain snf2, active compounds read low 1.01 | S. cerevisiae deletion strains, locus YOR316C, strain cot1, active compounds read low 0.996 | S. cerevisiae deletion strains, locus YPL051W, strain arl3, active compounds read low 1.01 | S. cerevisiae deletion strains, locus YPL055C, strain LGE1, active compounds read low 1.01 | S. cerevisiae deletion strains, locus YPL078C, strain atp4, active compounds read low 0.994 | S. cerevisiae deletion strains, locus YPL106C, strain sse1, active compounds read low 1.01 | S. cerevisiae deletion strains, locus YPL240C, strain hsp82, active compounds read low 0.992 | S. cerevisiae deletion strains, locus YPL241C, strain CIN2, active compounds read low 1.01 | S. cerevisiae deletion strains, locus YPL256C, strain CLN2, active compounds read low 1 | S. cerevisiae deletion strains, locus YPR119W, strain clb2, active compounds read low 0.996 | S. cerevisiae deletion strains, locus YPR141C, strain kar3, active compounds read low 0.989 | S. cerevisiae deletion strains, locus YPR163C, strain tif3, active compounds read low 0.994 | S. cerevisiae deletion strains, locus YPR167C, strain met16, active compounds read low 0.995 | S. cerevisiae deletion strains, strain wtn01, active compounds read low 0.991 | S. cerevisiae strains, strain wild type, active compounds read low 1.01
